The source of these data is PubChem BioAssay (NCI).

Each structure is given as a SMILES string. Compounds without any hit were thinned out: in the full panel of roughly 79,000, 15% have a hit. Values without a mark were called inactive. Activity calls are given as the source filed them. Cut-off read from the data, not from the text of the source: active = growth inhibition above about 70%; inactive = the rest.

Assay [1] is described as follows: NCI Yeast Anticancer Drug Screen. Data for the rad50 strain (AID 155).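 Note: 0% = growth of vehicle-only cultures of the same strain.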 The note with it: S. cerevisiae rad50 strain growth inhibition, stronger effect = higher value. The gist of the method: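 Cells are treated with compound, grown, and their growth is then scored against vehicle-only cultures of the same repair-deficient yeast strain.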
Assay [2] can be described thus: NCI Yeast Anticancer Drug Screen. Data for the mec2-1 strain (AID 157). The note with it: S. cerevisiae mec2-1 strain, stronger effect = higher value. The method, boiled down:
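Each compound was tested on mec2-1 yeast, a strain altered in DNA damage repair or cell cycle control. Growth inhibition is reported relative to vehicle.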

A short description of assay [3]: NCI Yeast Anticancer Drug Screen. Data for the sgs1 mgt1 strain (AID 161).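 Note: 0% = growth of cultures given vehicle only.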 The note with it: S. cerevisiae sgs1 mgt1 strain, stronger effect = higher value. The method, boiled down:
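Test agents were incubated with a DNA-repair-mutant yeast strain. Growth was then read and compared against vehicle-treated controls.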

Assay [4] is described as follows: NCI Yeast Anticancer Drug Screen. Data for the cln2 rad14 strain (AID 165).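 Note: 0% = growth equal to vehicle treated cultures.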 The note with it: S. cerevisiae cln2 rad14 strain, stronger effect = higher value. The gist of the method: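 Test compounds were added to cln2 rad14 yeast cultures; inhibition of growth was then determined by comparison with vehicle treatment.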
A short description of assay [5]: NCI Yeast Anticancer Drug Screen. Data for the bub3 strain (AID 167). As to conditions: S. cerevisiae bub3 mutant strain, stronger effect = higher value. The method, boiled down:
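Part of a panel of yeast mutants defective in DNA damage repair or cell cycle regulation. Each strain is grown with compound, and inhibition is calculated relative to solvent-treated cultures.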

A short description of assay [6]: NCI Yeast Anticancer Drug Screen. Data for the mlh1 rad18 strain (AID 175). As to conditions: S. cerevisiae mlh1 rad18 strain growth inhibition, stronger effect = higher value. The method, boiled down:
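Inhibition values reflect reduced growth of mutant yeast versus vehicle-treated controls following compound exposure; the mutations affect DNA damage repair.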

Setting [7] is: at 5.0 µM (retest, dose inferred, filed as 0.5).
Setting [8] is: at 50.0 µM (retest, dose inferred, filed as 5.0).

In the case of `O=NNc1nc(-c2ccccn2)nc2ccccc12`, the growth inhibition was -7% in assay [1] (setting [7]); 96% (active) in assay [1] (setting [8]); 96.5% (active) in assay [1] (at 50.0 µM); 7% in assay [2] (setting [7]); 99% (active) in assay [2] (setting [8]); 97.9% (active) in assay [2] (at 50.0 µM). For the same compound, the growth inhibition is -4% in assay [3] (setting [7]); 97% (active) in assay [3] (setting [8]); 98.2% (active) in assay [3] (at 50.0 µM); -2% in assay [4] (setting [7]); 92% (active) in assay [4] (setting [8]); 41.2% in assay [4] (at 50.0 µM). The growth inhibition in assay [5] (setting [7]) is -14%; in assay [5] (setting [8]) it was 98% (active); in assay [5] (at 50.0 µM) it was 19.9%; in assay [6] (setting [7]) it was 1%; in assay [6] (setting [8]), 99% (active); in assay [6] (at 50.0 µM), 98.5% (active).

For the compound `C/C(CCC1CCc2ccccc2C1)=N\NC(N)=O` (configuration not stated), the growth inhibition was -11% in assay [1] (setting [7]); -8% in assay [1] (setting [8]); 32.2% in assay [1] (at 50.0 µM); -4% in assay [2] (setting [7]); 0% in assay [2] (setting [8]); 12.3% in assay [2] (at 50.0 µM). The growth inhibition in assay [3] (setting [7]) was 1%; in assay [3] (setting [8]), 5%; in assay [3] (at 50.0 µM), 6.2%; in assay [4] (setting [7]) it was -42%; in assay [4] (setting [8]), -13%; in assay [4] (at 50.0 µM) it was -1.45%. Further, the growth inhibition in assay [5] (setting [7]) was 0%; in assay [5] (setting [8]), -2%; in assay [5] (at 50.0 µM), 11.4%; in assay [6] (setting [7]) it was -8%; in assay [6] (setting [8]), -10%; in assay [6] (at 50.0 µM) it was -6.5%.

For the compound `COc1ccc(N=Nc2ccc3oc(=O)c(C(=O)Nc4ccc(OC)cc4)cc3c2)cc1`, the growth inhibition in assay [1] (setting [7]) was 24%; in assay [1] (setting [8]) it was 97% (active); in assay [1] (at 50.0 µM), 94.8% (active); in assay [2] (setting [7]) it was 14%; in assay [2] (setting [8]), 97% (active); in assay [2] (at 50.0 µM), 95.3% (active). Moreover, the growth inhibition in assay [3] (setting [7]) was 14%; in assay [3] (setting [8]), 98% (active); in assay [3] (at 50.0 µM), 95.5% (active); in assay [4] (setting [7]) it was 26%; in assay [4] (setting [8]), 94% (active); in assay [4] (at 50.0 µM), 94.3% (active). The growth inhibition in assay [5] (setting [7]) was -25%; in assay [5] (setting [8]) it was 92% (active); in assay [5] (at 50.0 µM) it was 95.3% (active); in assay [6] (setting [7]), 36%; in assay [6] (setting [8]), 97% (active); in assay [6] (at 50.0 µM), 95.1% (active).

Regarding `O=C(Nc1cc(Cl)cc(Cl)c1)C(F)(F)F`, the growth inhibition is 27% in assay [1] (setting [7]); 98% (active) in assay [1] (setting [8]); 83.9% (active) in assay [1] (at 50.0 µM); 34% in assay [2] (setting [7]); 100% (active) in assay [2] (setting [8]); 87.5% (active) in assay [2] (at 50.0 µM). The growth inhibition in assay [3] (setting [7]) was 37%; in assay [3] (setting [8]), 99% (active); in assay [3] (at 50.0 µM), 96.4% (active); in assay [4] (setting [7]) it was 9%; in assay [4] (setting [8]), 99% (active); in assay [4] (at 50.0 µM) it was 92.4% (active). The growth inhibition was 96% (active) in assay [5] (setting [7]); 99% (active) in assay [5] (setting [8]); 85% (active) in assay [5] (at 50.0 µM); 59% in assay [6] (setting [7]); 99% (active) in assay [6] (setting [8]); 97.4% (active) in assay [6] (at 50.0 µM).

Regarding `Cc1ccc2nn(-c3ccc(O)cc3)nc2c1`, the growth inhibition is 11% in assay [1] (setting [7]); 45% in assay [1] (setting [8]); 50.3% in assay [1] (at 50.0 µM); 16% in assay [2] (setting [7]); 42% in assay [2] (setting [8]); 22.6% in assay [2] (at 50.0 µM). Further, the growth inhibition in assay [3] (setting [7]) was 7%; in assay [3] (setting [8]) it was 38%; in assay [3] (at 50.0 µM), 27%; in assay [4] (setting [7]) it was 6%; in assay [4] (setting [8]) it was 39%; in assay [4] (at 50.0 µM), 29.3%. Further, the growth inhibition in assay [5] (setting [7]) was 28%; in assay [5] (setting [8]) it was 69%; in assay [5] (at 50.0 µM) it was 74.5% (active); in assay [6] (setting [7]), 12%; in assay [6] (setting [8]), 50%; in assay [6] (at 50.0 µM) it was 74.2% (active).

On to `N/C(=N\N=C\c1cc(I)cc(I)c1O)NO`, for which the growth inhibition in assay [1] (setting [7]) is 11%; in assay [1] (setting [8]), 98% (active); in assay [1] (at 50.0 µM), 95.5% (active); in assay [2] (setting [7]), 1%; in assay [2] (setting [8]) it was 96% (active); in assay [2] (at 50.0 µM), 95.3% (active). For the same compound, the growth inhibition in assay [3] (setting [7]) was 2%; in assay [3] (setting [8]), 98% (active); in assay [3] (at 50.0 µM), 97.6% (active); in assay [4] (setting [7]), 38%; in assay [4] (setting [8]), 89% (active); in assay [4] (at 50.0 µM), 93.7% (active). In addition, the growth inhibition is -2% in assay [5] (setting [7]); 99% (active) in assay [5] (setting [8]); 96.7% (active) in assay [5] (at 50.0 µM); 24% in assay [6] (setting [7]); 99% (active) in assay [6] (setting [8]); 97.9% (active) in assay [6] (at 50.0 µM).

For `C=CS(=O)(=O)c1ccc2ccccc2c1`, the growth inhibition in assay [1] (setting [7]) is -100%; in assay [1] (setting [8]), 97% (active); in assay [1] (at 50.0 µM), 99.5% (active); in assay [2] (setting [7]), -22%; in assay [2] (setting [8]) it was 98% (active); in assay [2] (at 50.0 µM), 99.4% (active). Further, the growth inhibition in assay [3] (setting [7]) was -20%; in assay [3] (setting [8]) it was 98% (active); in assay [3] (at 50.0 µM) it was 99.2% (active); in assay [4] (setting [7]), -34%; in assay [4] (setting [8]) it was 97% (active); in assay [4] (at 50.0 µM), 98.7% (active). Also, the growth inhibition is -35% in assay [5] (setting [7]); 97% (active) in assay [5] (setting [8]); 98.8% (active) in assay [5] (at 50.0 µM); -93% in assay [6] (setting [7]); 97% (active) in assay [6] (setting [8]); 99% (active) in assay [6] (at 50.0 µM).

For the compound `N#CC(CC(=O)O)C(c1cccc2ccccc12)c1cccc2ccccc12` (configuration not stated), the growth inhibition is 10% in assay [1] (setting [7]); 99% (active) in assay [1] (setting [8]); 99.1% (active) in assay [1] (at 50.0 µM); 17% in assay [2] (setting [7]); 99% (active) in assay [2] (setting [8]); 98.5% (active) in assay [2] (at 50.0 µM). The growth inhibition is 4% in assay [3] (setting [7]); 98% (active) in assay [3] (setting [8]); 98.8% (active) in assay [3] (at 50.0 µM); 4% in assay [4] (setting [7]); 99% (active) in assay [4] (setting [8]); 97.6% (active) in assay [4] (at 50.0 µM). For the same compound, the growth inhibition in assay [5] (setting [7]) is 17%; in assay [5] (setting [8]), 99% (active); in assay [5] (at 50.0 µM), 98.5% (active); in assay [6] (setting [7]) it was 17%; in assay [6] (setting [8]), 99% (active); in assay [6] (at 50.0 µM) it was 99.2% (active).

On to `C[N+]1(C)CCN(CCCN2c3ccccc3Sc3ccccc32)CC1`, for which the growth inhibition in assay [1] (setting [7]) was 0%; in assay [1] (setting [8]) it was 54%; in assay [1] (at 50.0 µM), 42.1%; in assay [2] (setting [7]) it was 8%; in assay [2] (setting [8]), 22%; in assay [2] (at 50.0 µM), 14.3%. Further, the growth inhibition in assay [3] (setting [7]) is -222%; in assay [3] (setting [8]) it was 66%; in assay [3] (at 50.0 µM), 66.9%; in assay [4] (setting [7]), 4%; in assay [4] (setting [8]) it was 15%; in assay [4] (at 50.0 µM), 25.7%. The growth inhibition in assay [5] (setting [7]) is 5%; in assay [5] (setting [8]), 26%; in assay [5] (at 50.0 µM), 10.9%; in assay [6] (setting [7]), -5%; in assay [6] (setting [8]), 76% (active); in assay [6] (at 50.0 µM), 56.9%.
